Here are results for three compounds from PubChem BioAssay AID1159580 (chemical genetic matrix, 2015).

A short description of this assay: chemical genetic growth profiling, strain panel (AID 1159580).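 Further: tested at 20 µM; growth read once vehicle control cultures reached saturation at 30 °C; 1 = growth at the plate median or of vehicle wells; lower values mean less growth of the strain.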 The conditions noted are these: growth OD.
Setting [1] is: S. cerevisiae deletion strains, locus YMR263W, strain SAP30, hits give low values.
Where [2] appears, read: S. cerevisiae deletion strains, locus YNL153C, strain GIM3, hits give low values.
Where [3] appears, read: S. cerevisiae deletion strains, locus YAL013W, strain DEP1, hits give low values.
Setting [4] is: S. cerevisiae deletion strains, locus YBR229C, strain ROT2, hits give low values.
The mark [5] stands for this setting: S. cerevisiae deletion strains, locus YDL101C, strain DUN1, hits give low values.
Setting [6] is: S. cerevisiae deletion strains, locus YDR150W, strain NUM1, hits give low values.
Setting [7] is: S. cerevisiae deletion strains, locus YEL061C, strain CIN8, hits give low values.
Where [8] appears, read: S. cerevisiae deletion strains, locus YGR078C, strain PAC10, hits give low values.
Setting [9] is: S. cerevisiae deletion strains, locus YHR030C, strain SLT2, hits give low values.
Where [10] appears, read: S. cerevisiae deletion strains, locus YHR087W, strain rtc3, hits give low values.
Setting [11] is: S. cerevisiae deletion strains, locus YJL187C, strain SWE1, hits give low values.
[12] abbreviates: S. cerevisiae deletion strains, locus YJR043C, strain POL32, hits give low values.
[13] abbreviates: S. cerevisiae deletion strains, locus YJR075W, strain HOC1, hits give low values.
The mark [14] stands for this setting: S. cerevisiae deletion strains, locus YLR039C, strain RIC1, hits give low values.
Where [15] appears, read: S. cerevisiae deletion strains, locus YLR058C, strain SHM2 (second series), hits give low values.
The mark [16] stands for this setting: S. cerevisiae deletion strains, locus YLR085C, strain ARP6, hits give low values.
[17] abbreviates: S. cerevisiae deletion strains, locus YLR262C, strain YPT6, hits give low values.
Setting [18] is: S. cerevisiae deletion strains, locus YML094W, strain GIM5, hits give low values.
[19] abbreviates: S. cerevisiae deletion strains, locus YMR219W, strain ESC1, hits give low values.
[20] abbreviates: S. cerevisiae deletion strains, locus YNL298W, strain CLA4 (second series), hits give low values.
Setting [21] is: S. cerevisiae deletion strains, locus YNL322C, strain KRE1, hits give low values.
Setting [22] is: S. cerevisiae deletion strains, locus YNR030W, strain Alg12, hits give low values.
Where [23] appears, read: S. cerevisiae deletion strains, locus YPL055C, strain LGE1, hits give low values.
Where [24] appears, read: S. cerevisiae deletion strains, locus YPL241C, strain CIN2, hits give low values.
[25] abbreviates: S. cerevisiae deletion strains, locus YPR135W, strain CTF4, hits give low values.

Each structure is given as a SMILES string. The whole screen tested about 5,500 compounds, of which about 2,000 (36%) were called active. Not shown: some 18% with an inconclusive outcome. Some of the results follow. Values without a mark were called inactive. No stated cut-off is given here; in the data, active means normalized growth mostly below about 0.91 (no sharp cut-off); inconclusive means no clear call, values can overlap the other calls; inactive means mostly above about 0.92.

Regarding `Nc1nc(OCc2ccccc2)c2[nH]cnc2n1`, the normalized growth was 0.994 (S. cerevisiae deletion strains, locus YAL040C, strain CLN3, hits give low values); 1 (S. cerevisiae deletion strains, locus YCL061C, strain MRC1 (second series), hits give low values); 1.02 (S. cerevisiae deletion strains, locus YDR363W, strain ESC2, hits give low values); 1 (S. cerevisiae deletion strains, locus YER002W, strain NOP16, hits give low values); 1 under setting [1]; 0.999 under setting [2]. Further, the normalized growth runs as follows: (S. cerevisiae deletion strains, locus YNL175C, strain NOP13, hits give low values) 0.982; (S. cerevisiae deletion strains, locus YNL197C, strain WHI3, hits give low values) 0.984; (S. cerevisiae deletion strains, locus YNL224C, strain SQS1, hits give low values) 1.02; (S. cerevisiae deletion strains, locus YOR083W, strain WHI5 (second series), hits give low values) 1.01.

Turning to `O=[N+]([O-])c1cc(C(F)(F)F)c(N2CCCCC2)cc1N1CCCCC1`, the normalized growth is, setting by setting: under setting [3], 0.996; under setting [4], 0.994; under setting [5], 1.03; under setting [6], 1.01; under setting [7], 0.967; under setting [8], 1.01. Further, the normalized growth was 1.01 under setting [9]; 0.98 under setting [10]; 0.977 under setting [11]; 1.01 under setting [12]; 0.996 under setting [13]; 0.864 under setting [14]. For the same compound, the normalized growth was 0.974 under setting [15]; 0.915 under setting [16]; 0.972 under setting [17]; 0.973 under setting [18]; 0.983 under setting [19]; 1.01 under setting [1]. For the same compound, the normalized growth runs as follows: (S. cerevisiae deletion strains, locus YMR307W, strain GAS1, hits give low values) 1.02; under setting [2], 1.03; under setting [20], 1.03; under setting [21], 0.989; under setting [22], 0.989; under setting [23], 0.978. Also, the normalized growth is 1.02 under setting [24]; 0.977 under setting [25]; 0.992 (S. cerevisiae strains, strain wild type, hits give low values).

On to `O=[N+]([O-])c1ccc(N2CCCCC2)nc1N1CCCCC1`, for which the normalized growth runs as follows: under setting [3], 0.967; under setting [4], 0.96; under setting [5], 0.978; under setting [6], 0.961; under setting [7], 0.95; under setting [8], 0.963. In addition, the normalized growth is, setting by setting: (S. cerevisiae deletion strains, locus YGR229C, strain SMI1, hits give low values) 0.961; under setting [9], 0.587 (active); under setting [10], 0.943; under setting [11], 0.954; under setting [12], 0.977; under setting [13], 0.914. For the same compound, the normalized growth is 0.581 (active) under setting [14]; 0.954 under setting [15]; 0.568 (active) under setting [16]; 0.59 (active) under setting [17]; 0.9 under setting [18]; 0.944 (active) under setting [19]. For the same compound, the normalized growth under setting [1] was 0.95; the normalized growth under setting [2] was 0.909 (active); the normalized growth under setting [20] is 0.906; the normalized growth under setting [21] is 0.921 (active); the normalized growth under setting [22] is 0.89; the normalized growth under setting [23] was 0.908. For the same compound, the normalized growth reads like this: under setting [24], 0.803 (active); under setting [25], 0.587 (active).
